PubChem BioAssay (EPA / NIEHS)
Several values for one entry are separate records, joined by “and”; a condition that tells them apart may be missing. Equal entries are not always repeated. Records with an inconclusive call do not appear. Activity calls are given as the source filed them. Rule for the calls: active = hit-call score of the fitted dose curve at least 0.9, where 1 is the maximum; inconclusive = response in the unintended direction; inactive = score below 0.9.

How the values were obtained:
[1] = target: rabbit Imidazoline 2 Central (I2C), CKB (gene 100009085) (UniProt P00567); test: NVS_ENZ_rabI2C: NovaScreen (NVS) Enzymatic Assay for rabbit Imidazoline 2 Central (I2C) (AID 2283228)
Outline: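 Rabbit brain membranes, cell-free; readout by filter-based scintillation counting 1.5 hours after dosing, loss of signal vs DMSO. Initial duplicate test at 25 uM, then concentration-response with 50 uM top concentration.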

[2] = target: human Sirtuin 1 (SIRT1), SIRT1 (gene 23411) (UniProt Q96EB6); test: NVS_ENZ_hSIRT1: NovaScreen (NVS) Enzymatic Assay for human Sirtuin 1 (SIRT1) (AID 2283219)
Outline: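 Cell-free recombinant SIRT1 with a fluorescent substrate; substrate and product separated by electrophoretic mobility shift and read by fluorescence intensity, 1 h after dosing. Primary screen at 25 uM in duplicate; hits re-run in concentration-response up to 50 uM, relative to DMSO.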

[3] = target: human Tropomyosin Receptor Kinase A (TRKA), NTRK1 (gene 4914) (UniProt P04629); test: NVS_ENZ_hTrkA: NovaScreen (NVS) Enzymatic Assay for human Tropomyosin Receptor Kinase A (TRKA) (AID 2283224)
Outline: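 Compounds were screened at 25 uM in duplicate, then concentration series to a 50 uM top for those meeting threshold (e.g. 30% inhibition). Enzyme was recombinant human TrkA, incubated 1 h. Product formation was quantified by fluorescence after mobility-shift separation.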

[4] = target: human Vascular Endothelial Growth Factor Receptor 1 (VEGFR1), FLT1 (gene 2321) (UniProt P17948); test: NVS_ENZ_hVEGFR1: NovaScreen (NVS) Enzymatic Assay for human Vascular Endothelial Growth Factor Receptor 1 (VEGFR1) (AID 2283226)
Outline: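 Kinase activity of recombinant human VEGFR1 was read by fluorescence after electrophoretic separation of product from substrate, 1 h post-dosing; initial duplicate single-point testing at 25 uM, followed by concentration-series follow-up, with DMSO as baseline.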

[5] = target: human Vascular Endothelial Growth Factor Receptor 3 (VEGFR3), FLT4 (gene 2324) (UniProt P35916); test: NVS_ENZ_hVEGFR3: NovaScreen (NVS) Enzymatic Assay for human Vascular Endothelial Growth Factor Receptor 3 (VEGFR3) (AID 2283229)
Outline: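 Chemicals first run in duplicate at 25 uM, with actives re-tested in concentration series to a top of 50 uM. Recombinant VEGFR3 activity measured after 1 h via fluorescence with mobility-shift product separation; inhibition fitted relative to DMSO.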

[6] = target: human Vascular Endothelial Growth Factor Receptor 2 (VEGFR2), KDR (gene 3791) (UniProt P35968); test: NVS_ENZ_hVEGFR2: NovaScreen (NVS) Enzymatic Assay for human Vascular Endothelial Growth Factor Receptor 2 (VEGFR2) (AID 2283230)
Outline: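 Cell-free recombinant VEGFR2 kinase, fluorescent substrate with electrophoretic mobility-shift separation; read 1 h after dosing. Screened at 25 uM in duplicate, hits to concentration-response up to 50 uM; loss-of-signal versus DMSO.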

[7] = target: sheep Cyclooxygenase-2 (Cox2), PTGS2 (gene 443460) (UniProt P79208); test: NVS_ENZ_oCOX2: NovaScreen (NVS) Enzymatic Assay for sheep Cyclooxygenase-2 (Cox2) (AID 2283231)
Outline: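 Ovine placental enzyme, cell-free; chemical added, 0.66 h, absorbance (colorimetric). Screen 25 uM in duplicate; ≥threshold hits titrated, top 50 uM. Inhibition = signal loss vs DMSO.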

[8] = target: rat Adenylate Cyclase, Forskolin Stimulated, Adcy5 (gene 64532) (UniProt Q04400); test: NVS_ENZ_rACFSKBinding: NovaScreen (NVS) Enzymatic Assay for rat Adenylate Cyclase, Forskolin Stimulated (AID 2283232)
Outline: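 Chemicals were first tested at 25 uM in duplicate, then hits run as concentration series with top concentration 50 uM. Enzyme source was rat forebrain membranes; radiometric filter read-out after 1 h, referenced to DMSO.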

[9] = target: human Sirtuin 3 (SIRT3), SIRT3 (gene 23410) (UniProt Q9NTG7); test: NVS_ENZ_hSIRT3: NovaScreen (NVS) Enzymatic Assay for human Sirtuin 3 (SIRT3) (AID 2283222)
Outline: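 Cell-free enzyme assay with recombinant protein and fluorescent substrate, product separated by electrophoretic mobility shift; read 1 hour after dosing. Screened in duplicate at 25 uM, then singleton concentration-response up to 50 uM; loss of signal versus DMSO.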

[10] = target: human SRC Proto-Oncogene, Non-receptor Tyrosine Kinase (SRC), SRC (gene 6714) (UniProt P12931); test: NVS_ENZ_hSRC: NovaScreen (NVS) Enzymatic Assay for human SRC Proto-Oncogene, Non-receptor Tyrosine Kinase (SRC) (AID 2283223)
Outline: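 Compounds passing 30% inhibition at 25 uM (duplicate) were titrated to a top concentration of 50 uM. Enzyme activity read by fluorescence with mobility-shift substrate/product separation after 1 h; DMSO baseline.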

Chain of human Sirtuin 1 (SIRT1), SIRT1 (gene 23411) (Q96EB6 whole entry, looked up): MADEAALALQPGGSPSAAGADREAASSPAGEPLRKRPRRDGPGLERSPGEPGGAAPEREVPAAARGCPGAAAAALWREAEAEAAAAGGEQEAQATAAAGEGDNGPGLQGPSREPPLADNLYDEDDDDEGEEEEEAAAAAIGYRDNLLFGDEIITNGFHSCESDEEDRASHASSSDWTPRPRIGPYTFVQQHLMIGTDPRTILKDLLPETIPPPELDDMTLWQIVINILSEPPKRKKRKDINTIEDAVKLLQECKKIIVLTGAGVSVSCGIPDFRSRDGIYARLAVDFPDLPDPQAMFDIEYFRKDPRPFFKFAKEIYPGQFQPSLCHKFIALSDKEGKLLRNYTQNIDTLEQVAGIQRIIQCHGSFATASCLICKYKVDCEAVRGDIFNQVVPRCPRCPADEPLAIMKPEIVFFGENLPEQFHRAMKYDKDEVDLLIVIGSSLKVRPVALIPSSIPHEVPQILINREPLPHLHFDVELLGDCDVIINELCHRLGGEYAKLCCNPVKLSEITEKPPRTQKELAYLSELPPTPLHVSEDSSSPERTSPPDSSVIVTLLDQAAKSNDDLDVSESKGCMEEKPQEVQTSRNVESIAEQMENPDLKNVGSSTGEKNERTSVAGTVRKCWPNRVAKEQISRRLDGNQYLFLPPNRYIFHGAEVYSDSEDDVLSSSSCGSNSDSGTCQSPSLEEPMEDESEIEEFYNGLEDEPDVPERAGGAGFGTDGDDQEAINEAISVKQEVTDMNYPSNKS
Chain of human Sirtuin 3 (SIRT3), SIRT3 (gene 23410) (Q9NTG7 whole entry, looked up): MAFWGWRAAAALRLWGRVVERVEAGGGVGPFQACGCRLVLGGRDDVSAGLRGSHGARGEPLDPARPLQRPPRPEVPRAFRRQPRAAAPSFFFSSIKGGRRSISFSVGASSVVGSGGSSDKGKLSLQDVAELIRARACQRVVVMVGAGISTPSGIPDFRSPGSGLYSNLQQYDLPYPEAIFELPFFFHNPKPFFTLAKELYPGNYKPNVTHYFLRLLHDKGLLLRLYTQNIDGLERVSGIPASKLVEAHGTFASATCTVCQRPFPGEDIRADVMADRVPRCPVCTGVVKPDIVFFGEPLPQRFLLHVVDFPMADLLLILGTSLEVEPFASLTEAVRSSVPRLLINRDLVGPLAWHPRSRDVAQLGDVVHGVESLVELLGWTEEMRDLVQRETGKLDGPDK
Chain of rabbit Imidazoline 2 Central (I2C), CKB (gene 100009085) (P00567 whole entry, looked up): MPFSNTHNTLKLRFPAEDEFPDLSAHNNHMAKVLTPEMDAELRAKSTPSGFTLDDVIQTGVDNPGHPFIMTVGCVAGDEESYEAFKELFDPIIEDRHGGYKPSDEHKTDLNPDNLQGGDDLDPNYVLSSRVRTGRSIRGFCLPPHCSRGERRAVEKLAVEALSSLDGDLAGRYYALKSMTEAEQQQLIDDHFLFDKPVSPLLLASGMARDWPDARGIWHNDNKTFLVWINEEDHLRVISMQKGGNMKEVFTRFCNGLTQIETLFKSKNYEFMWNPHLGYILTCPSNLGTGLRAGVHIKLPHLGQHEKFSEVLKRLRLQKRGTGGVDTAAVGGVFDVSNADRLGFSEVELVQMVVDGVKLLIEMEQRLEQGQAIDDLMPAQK
Chain of human Vascular Endothelial Growth Factor Receptor 1 (VEGFR1), FLT1 (gene 2321) (P17948 whole entry, looked up): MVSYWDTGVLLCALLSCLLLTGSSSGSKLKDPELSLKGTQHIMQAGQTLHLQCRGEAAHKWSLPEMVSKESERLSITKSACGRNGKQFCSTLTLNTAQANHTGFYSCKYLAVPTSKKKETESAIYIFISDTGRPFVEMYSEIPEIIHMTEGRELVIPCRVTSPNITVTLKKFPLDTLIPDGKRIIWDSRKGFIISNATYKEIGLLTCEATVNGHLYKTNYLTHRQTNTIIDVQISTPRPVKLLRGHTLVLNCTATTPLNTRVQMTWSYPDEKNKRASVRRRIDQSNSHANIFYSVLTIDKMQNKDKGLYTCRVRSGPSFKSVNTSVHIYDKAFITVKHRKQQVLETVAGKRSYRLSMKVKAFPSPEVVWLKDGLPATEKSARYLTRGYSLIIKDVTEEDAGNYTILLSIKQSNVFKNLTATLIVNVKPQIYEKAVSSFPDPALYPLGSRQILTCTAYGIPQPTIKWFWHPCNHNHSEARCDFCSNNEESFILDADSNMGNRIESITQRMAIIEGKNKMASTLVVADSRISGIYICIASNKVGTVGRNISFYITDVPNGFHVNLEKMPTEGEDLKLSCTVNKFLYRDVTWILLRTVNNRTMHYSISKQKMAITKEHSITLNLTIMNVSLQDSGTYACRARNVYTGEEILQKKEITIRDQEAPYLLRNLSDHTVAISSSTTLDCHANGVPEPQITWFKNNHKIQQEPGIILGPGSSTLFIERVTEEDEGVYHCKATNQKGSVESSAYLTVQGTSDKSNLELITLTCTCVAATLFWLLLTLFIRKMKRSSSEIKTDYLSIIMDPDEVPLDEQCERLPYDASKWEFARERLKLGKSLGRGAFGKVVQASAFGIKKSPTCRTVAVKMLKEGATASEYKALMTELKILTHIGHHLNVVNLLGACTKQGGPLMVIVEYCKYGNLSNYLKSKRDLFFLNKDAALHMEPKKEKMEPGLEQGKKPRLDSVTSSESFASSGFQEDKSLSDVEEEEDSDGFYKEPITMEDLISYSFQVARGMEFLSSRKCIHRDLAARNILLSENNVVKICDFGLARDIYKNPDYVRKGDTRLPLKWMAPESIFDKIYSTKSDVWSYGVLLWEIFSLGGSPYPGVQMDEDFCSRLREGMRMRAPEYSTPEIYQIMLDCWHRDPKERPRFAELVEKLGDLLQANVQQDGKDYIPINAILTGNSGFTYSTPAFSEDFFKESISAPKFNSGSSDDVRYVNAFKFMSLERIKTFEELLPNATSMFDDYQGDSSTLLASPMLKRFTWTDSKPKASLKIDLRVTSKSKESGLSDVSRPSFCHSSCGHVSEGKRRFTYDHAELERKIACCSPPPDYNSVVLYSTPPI
Chain of sheep Cyclooxygenase-2 (Cox2), PTGS2 (gene 443460) (P79208 whole entry, looked up): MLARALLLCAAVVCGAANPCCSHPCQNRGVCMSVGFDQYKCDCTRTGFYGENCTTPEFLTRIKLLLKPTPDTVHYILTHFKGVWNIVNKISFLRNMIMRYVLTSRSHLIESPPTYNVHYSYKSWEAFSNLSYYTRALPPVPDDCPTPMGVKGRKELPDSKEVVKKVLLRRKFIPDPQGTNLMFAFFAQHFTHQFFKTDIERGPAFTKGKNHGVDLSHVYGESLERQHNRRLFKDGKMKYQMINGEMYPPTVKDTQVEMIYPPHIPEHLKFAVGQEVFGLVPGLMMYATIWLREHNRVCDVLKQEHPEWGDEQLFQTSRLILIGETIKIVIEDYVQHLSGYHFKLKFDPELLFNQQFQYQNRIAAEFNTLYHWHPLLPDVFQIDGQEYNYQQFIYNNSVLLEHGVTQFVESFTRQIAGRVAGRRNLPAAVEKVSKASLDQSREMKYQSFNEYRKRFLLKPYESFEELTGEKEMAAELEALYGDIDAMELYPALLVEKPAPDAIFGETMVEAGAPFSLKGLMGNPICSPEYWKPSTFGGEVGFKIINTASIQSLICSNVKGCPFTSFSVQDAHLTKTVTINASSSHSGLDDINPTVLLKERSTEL
Chain of human Vascular Endothelial Growth Factor Receptor 2 (VEGFR2), KDR (gene 3791) (P35968 whole entry, looked up): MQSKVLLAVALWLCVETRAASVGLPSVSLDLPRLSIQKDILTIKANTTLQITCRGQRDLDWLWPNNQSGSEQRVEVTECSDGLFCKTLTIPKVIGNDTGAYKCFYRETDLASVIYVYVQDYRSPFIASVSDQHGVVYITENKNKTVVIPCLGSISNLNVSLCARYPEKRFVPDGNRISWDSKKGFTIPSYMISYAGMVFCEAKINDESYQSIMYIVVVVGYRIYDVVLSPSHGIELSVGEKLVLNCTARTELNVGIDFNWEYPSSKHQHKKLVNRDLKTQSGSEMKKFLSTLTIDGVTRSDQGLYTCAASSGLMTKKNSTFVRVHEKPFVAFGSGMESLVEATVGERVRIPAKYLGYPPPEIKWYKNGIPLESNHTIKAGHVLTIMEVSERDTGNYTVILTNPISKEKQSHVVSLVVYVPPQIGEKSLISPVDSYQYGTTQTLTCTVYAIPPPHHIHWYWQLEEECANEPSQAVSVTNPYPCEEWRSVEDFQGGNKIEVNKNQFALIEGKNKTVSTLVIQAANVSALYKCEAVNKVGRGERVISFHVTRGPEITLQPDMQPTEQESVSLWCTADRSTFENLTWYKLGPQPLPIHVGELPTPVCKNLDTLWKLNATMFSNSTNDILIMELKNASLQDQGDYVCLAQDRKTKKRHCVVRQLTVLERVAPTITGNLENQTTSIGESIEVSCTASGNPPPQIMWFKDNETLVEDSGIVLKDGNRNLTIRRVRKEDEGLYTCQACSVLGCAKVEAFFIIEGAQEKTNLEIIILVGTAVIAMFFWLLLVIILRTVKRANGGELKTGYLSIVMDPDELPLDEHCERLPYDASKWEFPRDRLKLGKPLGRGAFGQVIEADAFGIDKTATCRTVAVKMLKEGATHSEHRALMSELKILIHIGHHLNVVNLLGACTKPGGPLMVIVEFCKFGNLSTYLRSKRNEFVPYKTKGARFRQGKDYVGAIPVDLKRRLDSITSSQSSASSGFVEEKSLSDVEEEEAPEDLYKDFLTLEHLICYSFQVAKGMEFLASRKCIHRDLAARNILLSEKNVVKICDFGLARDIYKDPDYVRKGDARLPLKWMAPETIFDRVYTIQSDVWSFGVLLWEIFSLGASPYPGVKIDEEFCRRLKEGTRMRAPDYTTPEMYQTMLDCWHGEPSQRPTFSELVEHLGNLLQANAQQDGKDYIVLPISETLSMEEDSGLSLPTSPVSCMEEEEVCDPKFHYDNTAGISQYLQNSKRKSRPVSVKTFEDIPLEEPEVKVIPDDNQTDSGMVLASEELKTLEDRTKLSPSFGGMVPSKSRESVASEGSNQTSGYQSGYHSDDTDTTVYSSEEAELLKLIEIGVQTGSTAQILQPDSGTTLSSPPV

Question: Which outcome [1] does the source give for `O=C(Nc1ccccc1)Nc1cnns1` here?
Answer: inactive

Question: For `CCC(C)Nc1c([N+](=O)[O-])cc(C(C)(C)C)cc1[N+](=O)[O-]` (centres undefined), which outcome [2] is on record?
Answer: inactive

Question: With `O=[N+]([O-])c1c(Cl)c(Cl)c(Cl)c(Cl)c1Cl` as the compound, how does the outcome [1] read?
Answer: inactive

Question: What does the source list for `O=S(=O)(O)C(F)(F)C(F)(F)C(F)(F)C(F)(F)C(F)(F)C(F)(F)C(F)(F)C(F)(F)F`?
Answer: AC50 [3]: 36.5 µM (active) and 28.4 µM (active); AC50 [4]: 11.9 µM (active) and 11.4 µM (active) and 8.57 µM (active); AC50 [5]: 7.45 µM (active) and 9.17 µM (active); AC50 [6]: 27.2 µM (active) and 43.1 µM (active); AC50 [7]: 9.06 µM (active)

Question: What does the source list for `N#Cc1c(Cl)c(Cl)c(Cl)c(C#N)c1Cl`?
Answer: outcome [2]: inactive; AC50 [5]: 38.7 µM (active); outcome [6]: inactive; AC50 [8]: 25 µM (active)

Question: With `O=[N+]([O-])/N=C1\NCCN1Cc1ccc(Cl)nc1` as the compound, how does the AC50 [1] read?
Answer: 11.4 µM (active)

Question: `CCCN(CCC)c1c([N+](=O)[O-])cc(C(F)(F)F)cc1[N+](=O)[O-]` was tested. Which outcome [7] did it give?
Answer: inactive

Question: Which outcome [5] does the source give for `CC(C)(C)C(O)C(Oc1ccc(Cl)cc1)n1cncn1` (centres undefined) here?
Answer: inactive

Question: What about the outcome [6] of the same compound?
Answer: inactive

Question: `CNC(=O)Oc1cccc(N=CN(C)C)c1` was tested. Which AC50 [1] did it give?
Answer: 0.67 µM (active)

Question: How did the outcome [5] turn out when `Oc1cc(Cl)ccc1Oc1ccc(Cl)cc1Cl` was run?
Answer: inactive

Question: And the outcome [6]?
Answer: inactive

Question: What about the AC50 [7] of the same compound?
Answer: 18.6 µM (active)

Question: What about the outcome [8] of the same compound?
Answer: inactive

Question: Which outcome [3] does the source give for `CC(C)(C)C(O)/C(=C\c1ccc(Cl)cc1Cl)n1cncn1` (centres undefined) here?
Answer: inactive

Question: With `ClC1C(Cl)C(Cl)C(Cl)C(Cl)C1Cl` (centres undefined) as the compound, how does the outcome [2] read?
Answer: inactive

Question: How did the outcome [9] turn out when `CCCN(CCOc1c(Cl)cc(Cl)cc1Cl)C(=O)n1ccnc1` was run?
Answer: inactive

Question: And the outcome [1]?
Answer: inactive

Question: With `COP(=S)(OC)Oc1ccc(SC)c(C)c1` as the compound, how does the outcome [5] read?
Answer: inactive

Question: What does the source list for `CC[C@H](C)[C@H]1O[C@]2(C=C[C@@H]1C)C[C@@H]1C[C@@H](C/C=C(\C)[C@@H](O[C@H]3C[C@H](OC)[C@@H](O[C@H]4C[C@H](OC)[C@@H](O)[C@H](C)O4)[C@H](C)O3)[C@@H](C)/C=C/C=C3\CO[C@@H]4[C@H](O)C(C)=C[C@@H](C(=O)O1)[C@]34O)O2` (tested in a mixture with another compound)?
Answer: AC50 [2]: 17.2 µM (active); AC50 [9]: 5.19 µM (active); outcome [6]: inactive; AC50 [7]: 8.68 µM (active)

Question: With `CCC(C)(C)C(=O)OC1=C(c2ccc(Cl)cc2Cl)C(=O)OC12CCCCC2` as the compound, how does the AC50 [9] read?
Answer: 25 µM (active)

Question: For `C#CCN1C(=O)COc2cc(F)c(N3C(=O)C4=C(CCCC4)C3=O)cc21`, which outcome [7] is on record?
Answer: inactive

Question: For `Oc1ccc(Cl)cc1Cc1ccccc1`, which outcome [10] is on record?
Answer: inactive

Question: What about the AC50 [3] of the same compound?
Answer: 9.39 µM (active)
